Compound activity deposited in PubChem BioAssay by National Center for Advancing Translational Sciences (NCATS).
Most compounds without a hit are left out; they make up all but 11% or so of the library.
G9a inh: qHTS Assay for Inhibitors of Histone Lysine Methyltransferase G9a; G9a H3K9 monomethylation, AlphaScreen, 2 h; Histone-lysine N-methyltransferase EHMT2 (Homo sapiens), Q96KQ7; Potency, µM (top dose mostly 102 µM), without a hit: top-dose activity, negative = inhibition, usual class: inhibitors; actives 8.8% (n = 350,000); also: % is scaled to controls: 0 for no effect and ±100 for the full control effect; nearly all actives have a fitted effect of over 75% in size
Target sequence (Q96KQ7 913-1193 limits assumed): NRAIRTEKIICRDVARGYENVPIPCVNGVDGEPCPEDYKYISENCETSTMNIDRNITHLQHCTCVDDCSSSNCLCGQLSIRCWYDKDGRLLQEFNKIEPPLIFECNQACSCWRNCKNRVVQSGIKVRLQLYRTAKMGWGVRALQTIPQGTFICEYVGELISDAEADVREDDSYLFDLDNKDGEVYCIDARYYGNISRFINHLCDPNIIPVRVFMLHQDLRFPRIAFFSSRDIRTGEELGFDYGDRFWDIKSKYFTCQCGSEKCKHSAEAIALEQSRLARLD
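Step 1: enzyme (final 20 nM) with compound, 15 min RT. Step 2: substrate peptide 500 nM and SAM 20 uM, 2 h RT. Step 3: anti-H3K9me1 antibody and AlphaScreen beads, 10 min, then plate read.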
BAZ2B inh: qHTS Assay for Inhibitors of BAZ2B | Bromodomain adjacent to zinc finger domain protein 2B (Homo sapiens), Q9UIF8 | AlphaScreen BAZ2B-H3K14Ac peptide displacement | Potency, µM (titrated, usually from 114 µM), inactives show top-dose activity change, negative = inhibition, usual class: inhibitors | actives 4.4% (n = 360,000) | AID 504333, 2011; also: % is scaled to controls: 0 for no effect and ±100 for the full control effect; nearly all actives have a fitted effect of over 60% in size
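In this displacement format the biotinylated H3(5-23) peptide acetylated at Lys14 serves as ligand at 50 nM, with BAZ2B at 50 nM in PBS pH 7.4 containing 0.01% Tween-20. Donor and acceptor beads are 10 ug/mL final.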
HP1b binding inh: HTS for Inhibitors of HP1-beta Chromodomain Interactions with Methylated Histone Tails. Potency, µM (series often up to 114 µM), for the others: top-dose activity change, negative = inhibition, hits mostly inhibitors. AlphaScreen HP1-beta / biotin-H3K9me3 peptide binding. actives 0.56% (n = 390,000). Chromobox protein homolog 1 (Homo sapiens), P83916; also: nearly all actives have a fitted effect of over 70% in size
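HP1-beta protein (50 nM final) preincubated 30 min at room temperature with biotinylated H3(1-18)K9me3 peptide (50 nM) in PBS pH 7.4, 0.01% Tween-20, then compound added for 30 min. AlphaScreen streptavidin donor/nickel chelate acceptor beads (10 ug/mL final), 30 min dark, luminescence read.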
PLK1 PBD inh: qHTS for Inhibitors of PLK1-PDB (polo-like kinase 1 - polo-box domain): Primary Screen; actives 2.8% (n = 360,000); Serine/threonine-protein kinase PLK1 (Homo sapiens), P53350; AID 720504, 2013; Plk1 PBD binding of FITC phosphopeptide, fluorescence polarization; Potency, µM, for inactives: max response, negative = inhibition, most hits filed as inhibitors; also: series mostly up to about 57 µM; % is scaled to controls: 0 for no effect and ±100 for the full control effect; nearly all actives have a fitted effect of over 65% in size
JMJD2A Tudor inh: qHTS Assay for Inhibitors of JMJD2A-Tudor Domain; AlphaScreen JMJD2A-Tudor / H3K4me3 peptide binding; Lysine-specific demethylase 4A (Homo sapiens), O75164; Potency, µM (titrated, usually from 114 µM), without a hit: at the top dose activity change, negative = inhibition, most hits filed as inhibitors; actives 4.4% (n = 390,000); also: % is scaled to controls: 0 for no effect and ±100 for the full control effect; nearly all actives have a fitted effect of over 50% in size
VDR inhibitor: Inhibitors of the vitamin D receptor (VDR): qHTS. Vitamin D3 receptor (Homo sapiens), P11473. actives 0.93% (n = 400,000). AID 504847, 2011. VDR-SRC2-3 peptide fluorescence polarization, 2 h. Potency, µM, without a hit: max response, negative = inhibition, hits mostly inhibitors; also: % is scaled to controls: 0 for no effect and ±100 for the full control effect
Target sequence (P11473 whole entry, looked up): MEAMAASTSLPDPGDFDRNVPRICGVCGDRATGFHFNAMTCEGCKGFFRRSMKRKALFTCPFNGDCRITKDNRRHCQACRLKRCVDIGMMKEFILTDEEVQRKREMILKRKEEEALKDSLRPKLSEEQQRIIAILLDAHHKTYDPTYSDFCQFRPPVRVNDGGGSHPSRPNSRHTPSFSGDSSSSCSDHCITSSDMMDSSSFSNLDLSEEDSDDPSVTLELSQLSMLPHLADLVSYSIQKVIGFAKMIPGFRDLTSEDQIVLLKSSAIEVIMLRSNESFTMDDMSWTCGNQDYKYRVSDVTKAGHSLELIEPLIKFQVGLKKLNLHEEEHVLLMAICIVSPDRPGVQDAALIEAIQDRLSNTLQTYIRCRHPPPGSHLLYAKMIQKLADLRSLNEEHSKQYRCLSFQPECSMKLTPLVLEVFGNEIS
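Measured by FP: displacement of SRC2-3 coactivator peptide from VDR by library compounds, following a two-hour ambient incubation.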
Starred values were filed as active, the others as inactive; ? = inconclusive; · = no result shown; [ ] = another dose, or the depositor's remark. Calls follow the shape of the dose curve; as a rule, active = well fitted curve in the direction sought with a large enough effect; inconclusive = small, poorly fitted or top-dose-only effect, or another doubt; inactive = no such curve, though single readings can be large; an effect the other way counts as inactive or inconclusive. Potency is read from the fitted curve at half-maximal effect.

SMILES	G9a inh	BAZ2B inh	HP1b binding inh	PLK1 PBD inh	JMJD2A Tudor inh	VDR inhibitor
Cc1ccccc1N/N=C/c1c(C)nc2ccccn12	35µM*	?	10%	-1%	?	6%
Nc1ccc2c(c1)Nc1ccccc1CC2	·	28µM*	-32%	2%	50µM*	6%
O=S(=O)(NCCCCNS(=O)(=O)c1c(F)cccc1F)c1ccc2c(c1)OCCO2	10%[2.33 µM]	5%	45%	·	-1%	-14%
Cc1ccc(NCc2ccc(O)c3ncccc23)cc1	5µM*	-25%	?	2.7µM*	8.9µM*	?
COC(=O)[C@]12CCCCC=C1N(Cc1ccc3c(c1)OCO3)C(=O)[C@H](CC(=O)NCCCN1CCCC1=O)C2	·	·	·	-6%	·	·
O=C(NCCNCc1cccs1)c1ccccc1F	6.3µM*	50µM*	?	-5%	3.5µM*	-22%
Cc1[nH]c2ccccc2c1CCCO	5%	-23%	0%	-10%	-20%	0%
O=C(COC(=O)c1ccc(O)cc1)Nc1ccc(S(=O)(=O)N2CCOCC2)cc1	·	·	24%	1%	-11%	4%
O=C1NC(=O)/C(=C\c2ccc(N3CCOCC3)o2)N1	25µM*	7%	15%	11%	-7%	25µM*
CC(Oc1ccc(F)cc1)C(=O)Nc1cc(S(=O)(=O)N2CCCCC2)ccc1N1CCOCC1 (stereo not drawn)	13µM*	0%	4%	-4%	-18%	-8%
CCC(NC(=O)COc1cc2c(c3oc(=O)c(C)c(C)c13)CCC(C)(C)O2)C(=O)O (stereo not drawn)	10%	-26%	6%	-4%	-17%	10%
COc1ccc(CN2CCN(C3CCC3)CC2CCO)cc1C (stereo not drawn)	·	-2%	45%	3%	-7%	-13%
Cc1ccc(CNC(=O)CO/N=C/c2ccc3c(c2)OCO3)cc1	21%[59 µM]	7%	-3%	27µM*	-21%	-20%
OCC(CO)(CO)N=Cc1c(O)ccc2ccccc12	1.4µM*	·	7%	4.2µM*	?	-19%
CC(=O)Nc1ccc(/C=N/NC(N)=S)cc1	19%[59 µM]	·	·	·	·	?
CCOc1cc(C2C(C#N)=C(N)OC(C)=C2C(C)=O)cc(Br)c1O (stereo not drawn)	?	?	-17%	24µM*	89µM*	3%
CCOC(=O)C1CCCN(C(=O)Cn2ncc3c([nH]c4ccccc43)c2=O)C1 (stereo not drawn)	21%[59 µM]	-6%	20%	0%	-6%	-3%
CCOC(=O)N1CCN(C(=O)CSCc2ccccc2)CC1	-4%[59 µM]	-3%	46%	-9%	-12%	?
CC(C)CCOc1ccc(Cn2c(=O)sc3ccccc32)cc1	78%[59 µM]	196%	199%	·	177%	4%
Cc1ccc(S(=O)(=O)N/N=C\c2ccc3c(c2)OCO3)c(C)c1	1%[59 µM]	-18%	24%	-10%	-30%	4%
Cc1ccc(C)c(CN2C(=O)c3ccccc3S(=O)(=O)c3ccc(C(=O)N4CCCC4)cc32)c1	1%[59 µM]	-22%	28%	·	-13%	-9%
CCCc1c(OCC(O)COc2ccc3c(=O)cc(C(=O)O)oc3c2CCC)ccc(C(C)=O)c1O (stereo not drawn)	3%[59 µM]	·	·	·	·	45µM*
O=C(CC1Sc2ccccc2NC1=O)NCc1ccccc1 (stereo not drawn)	8%	1%	39%	0%	-7%	-3%
O=C1N=C(N2CCOCC2)S/C1=C/c1ccc(-c2ccccc2Cl)o1	-14%[59 µM]	12%	13%	-22%	-19%	-14%
O=C(CSCC(=O)OCn1nnc2ccccc2c1=O)Nc1ccc(Cl)cc1	45µM*	-22%	25%	?	1%	-13%
SMILES	G9a inh	BAZ2B inh	HP1b binding inh	PLK1 PBD inh	JMJD2A Tudor inh	VDR inhibitor
O=C1CN(Cc2nc3cc(Cl)ccc3c(=O)[nH]2)CCN1	?	-17%	51%	-25%	2.5µM*	-3%
Cn1c(=O)c2nc(SCC(=O)Nc3cc(Cl)cc(Cl)c3)n(C)c2n(C)c1=O	9%[59 µM]	-3%	27%	·	-11%	0%
CC(C)c1ccc(OCC(=O)Nc2ccc3oc(=O)ccc3c2)cc1	-10%	4%	13%	-5%	-13%	-10%
CC(C)Nc1nc(NC(C)C)nc(C(=O)OCCO)n1	?	35µM*	30%	-9%	50µM*	16%
Cc1ccc(-c2c(C(=O)N3CCN(c4ccc(F)cc4)CC3)oc(=O)c3ccccc23)cc1	11%[59 µM]	·	51%	·	3%	-5%
O=C(NNc1cccc(Cl)n1)c1ccc(Cl)nc1	12%[59 µM]	12%	39%	-9%	?	-2%
Cc1cc(C(=O)O)ccc1N=Cc1c(O)ccc2ccccc12	2.5µM*	-7%	1%	?	?	-19%
CCCCN(C)S(=O)(=O)c1ccc(C(=O)Nc2ccc(-c3nc4ccc(C)cc4s3)cc2)cc1	14%[59 µM]	3%	4%[57 µM]	·	-20%	5%
O=C(/C=C/c1c(F)cccc1Cl)Nc1ccc(S(=O)(=O)Nc2ncccn2)cc1	?	-3%	22%	-15%	-8%	-6%
Cc1n[nH]c(=O)c2c(NC(=O)CSc3nnc(-c4ccco4)n3C)oc(C)c12	?	-1%	44%	-9%	-12%	-18%
Cc1c(/C=N/NC(=O)CNc2ccccc2)c2ccccn2c1C(=O)c1ccccc1	40µM*	-22%	-17%	-14%	?	9%
C=CCN(CC=C)Cc1cc(=O)oc2ccccc12	·	·	·	6%	·	·
Cc1ccc(S(=O)(=O)N2CCOCC2)cc1C(=O)NC(=S)N1CC(C)OC(C)C1 (stereo not drawn)	32µM*	-2%	22%	-11%	-6%	-12%
COC(=O)C1(C)NC(=O)c2ccccc2N1 (stereo not drawn)	25%[59 µM]	-1%	60%	-7%	-16%	8%
CCOC(=O)c1scc(-c2ccc(C)cc2)c1S(=O)(=O)Nc1cccc(CC)c1	7%[59 µM]	-5%	5%	·	5%	0%
O=C(O)/C(=C\c1ccco1)NC(=O)c1cccc2ccccc12	·	?	-11%	?	89µM*	-18%
Cc1c(C(=O)N2CCN(c3ccccc3)CC2)oc2c(F)cccc12	15%	-23%	15%	-8%	-15%	?
COc1ccc(OC)c(C2=NS(=O)(=O)N(C)C(C(=O)Nc3ccc(C(C)=O)cc3)=C2)c1	-24%	-15%	-15%	30µM*	?	-19%
